Records with an inconclusive call do not appear. Calls of active or inactive are those of the source. The call rests on the fitted dose curve; in most records, active means well fitted curve in the direction sought with a large enough effect; inconclusive means small, poorly fitted or top-dose-only effect, or effect the other way, or another doubt; inactive means no such curve, though single readings can be large or run the other way.
These compounds were tested against Pyruvate kinase PKLR (Homo sapiens) (UniProt P30613) (assay: Secondary LDH Assay for Activators of Human Liver Pyruvate Kinase: for Probe SAR). Conditions: purified hPK-L, LDH-coupled NADH fluorescence kinetic; series mostly up to 58.2 µM.
Sequence of Pyruvate kinase PKLR (Homo sapiens) (P30613 whole entry, looked up): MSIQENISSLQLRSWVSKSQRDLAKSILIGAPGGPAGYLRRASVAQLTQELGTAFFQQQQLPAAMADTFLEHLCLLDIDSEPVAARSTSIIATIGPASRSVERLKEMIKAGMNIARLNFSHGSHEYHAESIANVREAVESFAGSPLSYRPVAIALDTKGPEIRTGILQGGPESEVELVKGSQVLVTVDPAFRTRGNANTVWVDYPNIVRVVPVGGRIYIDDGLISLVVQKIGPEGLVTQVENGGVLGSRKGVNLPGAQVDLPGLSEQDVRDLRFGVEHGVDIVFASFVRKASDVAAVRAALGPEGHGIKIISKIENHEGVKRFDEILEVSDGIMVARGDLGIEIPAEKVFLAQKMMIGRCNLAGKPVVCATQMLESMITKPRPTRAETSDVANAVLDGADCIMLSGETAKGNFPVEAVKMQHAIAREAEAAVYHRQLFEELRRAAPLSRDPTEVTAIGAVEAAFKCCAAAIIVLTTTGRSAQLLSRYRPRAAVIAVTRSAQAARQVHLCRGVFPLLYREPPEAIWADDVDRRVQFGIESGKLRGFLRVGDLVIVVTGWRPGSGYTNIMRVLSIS
Outline: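 Purified hPK-L (10 nM) coupled to LDH (1 uM) in pH 8.0 Tris with 0.1 mM PEP, 4 mM ADP, 0.2 mM NADH. Initial rates from kinetic NADH fluorescence depletion over 3–6 min, normalised to uninhibited and fructose-bis-phosphate EC100 activation.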

outcome, inactive:
Cc1ccc(NS(=O)(=O)c2ccc3c(c2)CCCC(=O)N3)cc1C
Cc1ccc(NS(=O)(=O)c2cc3c(cc2Cl)CCC(=O)N3)cc1Cl
Cc1ccc(-c2nc3cnccn3c2Nc2ccc(C(C)C)cc2)o1
Cc1ccc(NC(=O)c2ccc3c(c2)CCC(=O)N3)cc1C
O=C1c2ccccc2C(=O)N1Cc1ccccc1
O=C1CCc2cc(S(=O)(=O)Nc3ccccc3Cl)ccc2N1
Cc1ccc(NS(=O)(=O)c2ccc3c(c2)NC(=O)CO3)cc1C
Cc1ccc(NS(=O)(=O)c2ccc3c(c2)CC(=O)N3C)cc1C
O=C1CCc2cc(S(=O)(=O)Nc3cccc(B(O)O)c3)ccc2N1
COc1ccc(NS(=O)(=O)c2ccc3c(c2)CCC(=O)N3)cc1
Cc1ccc2nc(-c3ccc(C)o3)c(Nc3ccc4c(c3)OCO4)n2c1
Cc1cc(C)n2c(Nc3ccccc3)c(-c3ccc(C)o3)nc2n1
COc1cc(N2C(=O)c3ccccc3C2=O)c2ncccc2c1
Cc1ccc(NS(=O)(=O)c2ccc3c(c2)N(C)C(=O)CO3)cc1C
Cc1ccc(NS(=O)(=O)c2ccc3c(c2)CCN(C(=O)C(F)(F)F)C3)cc1C
CCCCN1C(=O)c2ccccc2C1=O
Cc1ccc(NS(=O)(=O)c2ccc3c(c2)C(Cl)(Cl)C(=O)N3)cc1C
Cc1ccc(NS(=O)(=O)c2ccc3c(c2)CCC(=O)N3)cc1C
O=S1(=O)N=C(Oc2ccc(Cl)cc2)c2ccccc21

— PubChem BioAssay AID2625 (National Center for Advancing Translational Sciences (NCATS), 2010)
